In PubChem BioAssay one finds outcome data, which are given here for 19 compounds.

Calls of active or inactive are those of the source.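 How the source made its calls: active means calcium signal rise more than 3 SD above the low-dose agonist control mean, in both duplicate plates and the primary screen; inactive means the rest.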

This assay can be described thus: nonspecific potentiation of DAMGO calcium response – cell-based, HEK293 mu-opioid receptor line, counter-screen for TRPC4 allosteric potentiator project, confirmation (AID 449724).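 Further: HEK293 cells carrying mu-opioid receptor only with no TRPC4 channel.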 To be noted: HEK293 mu-opioid receptor cells, Fluo-4 calcium flux, at 10 µM, compound added before EC20 DAMGO stimulus. On the technique in general: A counterscreen serves to expose hits that act by an unwanted route or on another target.
For the compound `Fc1ccc(-c2nnc(CN3CCN(c4ncc(C(F)(F)F)cc4Cl)CC3)o2)cc1`, the result was inactive.

Consider `CCN1CCN(c2ccc(S(=O)(=O)N3CCCCC3)cc2NC(=O)COc2ccccc2)CC1`, for which the result was inactive.

On to `CC1CC(C)CN(CCCNC(=O)c2nn(C)c3c2CS(=O)(=O)c2ccccc2-3)C1` (centres undefined), for which the result was inactive.

Turning to `Cc1ccc(/C=N\NC(=O)C2COc3cc4ccccc4cc3O2)o1` (centres undefined), the outcome was inactive.

For `Cc1cccc(C)c1OCC(O)CN` (centres undefined), the result was inactive.

Consider `CCn1cc(CN2CCCC(C(=O)Nc3ccc(-c4nc5ccccc5[nH]4)cc3)C2)c(C)n1` (centres undefined), for which the result was inactive.

For the compound `CC(C)(C)c1cc(Cl)ccc1OCCn1ccnc1`, the result was inactive.

As for `CC(C)c1ccc(NC(=S)N(C)CCc2ccccn2)cc1`, the result was inactive.

Regarding `CCCC(=O)NC(C)C(c1cccs1)N1CCN(c2ccccc2)CC1` (centres undefined), the result was inactive.

As for `Cc1ccc2oc(=O)c3cnn(CC(=O)NC4CCN(Cc5ccccc5)CC4)c3c2c1`, the result was inactive.

On to `O=C(CCc1ccccc1)NNC(=S)NC(=O)c1ccc(Cl)cc1`, for which the outcome was inactive.

With `C=CCn1c(CCNC(=O)c2ccco2)nc2ccccc21`, the outcome was inactive.

For the compound `Cc1sc2nc(CSc3ccccc3)nc(NCCN(C)C)c2c1C`, the outcome was inactive.

In the case of `O=C(CNS(=O)(=O)c1ccc2ccccc2c1)NCCc1ccccn1`, the outcome was inactive.

In the case of `COc1ccc(-c2cc(C#N)nc(N3CCNCC3)n2)cc1`, the result was inactive.

On to `Cc1ccc(C)c(OCCCCn2ccnc2)c1`, for which the result was inactive.

Consider `CCCN(CCC)CCNC(=S)Nc1ccc2nc3n(c(=O)c2c1)CCCCC3`, for which the result was inactive.

As to `Cc1cccc(NC(=S)NCC(c2cccnc2)N(C)C)c1` (centres undefined), the result was inactive.

With `COc1ccc(/C=C/CN2CCCC(C(=O)c3ccc(OC)c(F)c3)C2)cc1` (centres undefined), the outcome was inactive.
